PLK1 PBD inh = qHTS for Inhibitors of PLK1-PDB (polo-like kinase 1 - polo-box domain): Primary Screen | Serine/threonine-protein kinase PLK1 (Homo sapiens), P53350 | Plk1 PBD binding of FITC phosphopeptide, fluorescence polarization | Potency, µM, usual class: inhibitors | 360,000 tested, 2.8% active | AID 720504, 2013; also: series mostly up to about 57 µM; nearly all actives have a fitted effect of over 65% in size
TSHR antagonist = Antagonists of the Thyroid Stimulating Hormone Receptor: HTS campaign. Thyrotropin receptor (Homo sapiens), P16473. TSHR-expressing cells, TSH-stimulated cAMP HTRF, 2 h; stronger effect = lower value. activity change, negative = inhibition, % at 11.5 µM. 330,000 tested, 0.2% active. AID 504810, 2011;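 active = activity change below a set negative limit, meaning inhibition stronger than a set level, cut at about -70% in these data; inconclusive = activity change between two set negative limits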
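Freshly harvested TSHR cells receive pin-tooled compound, then EC80 TSH at 4nM final. After 2 hours at 37 deg C, antibody in lysis buffer and cAMP-d2 are added; 30 minutes at ambient temperature precede the HTRF read.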
VDR inh = Inhibitors of the vitamin D receptor (VDR): qHTS. Vitamin D3 receptor (Homo sapiens), P11473. VDR-SRC2-3 peptide fluorescence polarization, 2 h. Potency, µM, hits mostly inhibitors. 400,000 tested, 0.93% active. AID 504847, 2011
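The screen uses fluorescence polarization to detect compounds that interfere with recruitment of the SRC2-3 coactivator peptide to VDR; plates are read after 2 h at room temperature.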
PTAP TSG101 blk = qHTS Assay for Iinhibitors of HIV-1 Budding by Blocking the Interaction of PTAP/TSG101; Fluorescence polarization, FITC-PTAP peptide / Tsg101 binding; Potency, µM (top dose mostly 115 µM), actives largely listed as inhibitors; 340,000 tested, under 10 active; active = well fitted inhibition curve with a large enough effect in the main read-out, with a control signal flat, not every such curve was filed as active; inconclusive = small, poorly fitted or top-dose-only effect, or effect the other way, or a change in a side signal; inactive = no such curve, though single readings can be large or run the other way
Target sequence (Q99816 whole entry, looked up): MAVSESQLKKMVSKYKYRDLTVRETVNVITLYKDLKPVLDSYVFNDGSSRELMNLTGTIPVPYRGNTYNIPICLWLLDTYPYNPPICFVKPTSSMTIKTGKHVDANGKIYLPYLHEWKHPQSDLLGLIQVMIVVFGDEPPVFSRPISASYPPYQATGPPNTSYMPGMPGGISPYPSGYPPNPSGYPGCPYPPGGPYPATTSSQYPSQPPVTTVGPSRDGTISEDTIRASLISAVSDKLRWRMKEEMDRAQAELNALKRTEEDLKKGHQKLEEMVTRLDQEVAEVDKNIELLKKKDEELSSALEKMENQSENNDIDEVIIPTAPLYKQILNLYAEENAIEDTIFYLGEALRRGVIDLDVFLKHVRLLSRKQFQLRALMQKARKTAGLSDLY
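Fluorescence anisotropy tracks displacement of a FITC-tagged PTAP peptide (50 nM) from the Tsg101 binding domain (10 uM), following a 20 min room-temperature incubation at pH 7.5.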
uPA generation = qHTS for Inhibitors of Cell Surface uPA Generation | 330,000 tested, 0.31% active | cell surface uPA generation assay, qHTS | Potency, µM (series often up to 38.3 µM), usual class: inhibitors; active = well fitted inhibition curve with a large enough effect; inconclusive = small, poorly fitted or top-dose-only effect; inactive = no such curve, though single readings can be large or run the other way; tested in mouse RAW 264.7 cells; also: nearly all actives have a fitted effect of over 55% in size
Each line names hits and unclear results; the compound was inactive in the other large screens; ! = not confirmed by another sample. Compounds with a hit are over-represented: about 3.1% of the library has one in this group of screens. Unless noted, calls follow the shape of the dose curve; as a rule, active = well fitted curve in the direction sought with a large enough effect; inconclusive = small, poorly fitted or top-dose-only effect, or another doubt; inactive = no such curve, though single readings can be large; an effect the other way counts as inactive or inconclusive.

Cc1[nH][nH]c(=O)c1C(c1c(C)[nH][nH]c1=O)c1cn(Cc2cccc3ccccc23)c2ccccc12	PLK1 PBD inh 7.52µM
CC1(C)C2CCC1(C)C(OC(=O)C[n+]1ccccc1)C2 (centres undefined)	PLK1 PBD inh 19µM, VDR inh 22µM
OCCN1CCN(C(=S)c2ccc(Br)cc2)CC1	PLK1 PBD inh 6.7µM
COC(=O)[C@@]1(Cc2ccc(OC)cc2)[C@@H]2C(=CC(=O)[C@H]2CC(=O)C(=O)N2CCCC2)CN1C(=O)c1ccccc1	VDR inh 89µM, uPA generation 8.9µM
COc1cc(C)c(C(=O)Oc2cc(C)c(C(=O)O)c(O)c2C)c(OC)c1C	PLK1 PBD inh 37.7µM, VDR inh inconclusive
COc1ccc(C(=S)NC2CCCCC2)cc1	PLK1 PBD inh 23.8µM, VDR inh 89.1µM
CC(C)C(Cl)=NOC(=O)Nc1ccc(S(N)(=O)=O)cc1	PLK1 PBD inh 8.44µM, VDR inh inconclusive (no result: TSHR antagonist)
CCc1ccc(/C=C2/SC(=S)N(CCC(=O)Nc3ccc(C(=O)O)cc3)C2=O)cc1	none (no result: PLK1 PBD inh, VDR inh, PTAP TSG101 blk, uPA generation)
CSc1ccccc1NC(=O)Nc1cccc(Cl)c1	none (no result: uPA generation)
CC1(C)C2CCC1(C)C(OC(=O)CNc1ccccc1)C2 (centres undefined)	PLK1 PBD inh 19µM
O=C(CN1C(=O)C2C3CC(C(Br)C3Br)C2C1=O)OCC(=O)c1cccc([N+](=O)[O-])c1 (centres undefined)	PLK1 PBD inh 21µM
CC(C)c1cnc2c(c1SCC(=O)Nc1ccccc1C(F)(F)F)c(=O)n(C)c(=O)n2C	none (no result: PLK1 PBD inh, TSHR antagonist, PTAP TSG101 blk, uPA generation)
Cc1cc(C)n2nc(CC(=O)NCc3ccc(F)cc3)nc2n1	PLK1 PBD inh 27µM
Nc1cc(N)nc(SCC(=O)Nc2ccccc2)n1	none
CC1CC(C)CN(C(=O)CCc2nnc3ccc(N4CCCCC4)nn23)C1 (centres undefined)	PLK1 PBD inh 30µM
Cc1cc(NC(=O)CCS(=O)(=O)c2ccc3c(c2)NC(=O)C(C)S3)ccc1Br (centres undefined)	none
CCn1c(SCC(=O)NCc2ccco2)nnc1C1CCCC1	none
CCOC(=O)c1ncn2c1[C@@H]1CCNC1C(=O)c1cc(OC)ccc1-2 (some centres undefined)	none
CC(C)(C)NC(=O)C(c1ccncc1)N(C(=O)Cn1nnc(-c2ccc(F)cc2)n1)c1ccc(F)cc1 (centres undefined)	none
CCC/C=C1/CCCOC(C(=O)NCc2ccc(C)o2)(C(F)(F)F)C1 (centres undefined)	PLK1 PBD inh inconclusive, VDR inh 50µM, uPA generation inconclusive
COC(=O)C1=C(N)OC2=C(C(=O)CC(C)(C)C2)C1c1ccoc1 (centres undefined)	PLK1 PBD inh 4.7µM
O=C(COC(=O)c1ccc(F)c(S(=O)(=O)N2CCOCC2)c1)c1ccc(Cl)cc1	none
O=C(COc1ccc2c(c1)CCC2)N1CCc2ccccc21	PLK1 PBD inh 3.8µM, VDR inh inconclusive
CCCCCC/C(C)=C1/SC(=S)NC1=O	PLK1 PBD inh 24µM, TSHR antagonist -85, VDR inh inconclusive
CC(/C=C1\SC(=S)N(CCCC(=O)Nc2ccc(C(=O)O)cc2)C1=O)=C\c1ccccc1	PLK1 PBD inh inconclusive
Cc1oc2c(c1C(=O)Nc1cccc3ccccc13)CCCC2	PLK1 PBD inh 2.99µM, VDR inh inconclusive
COCCn1c(C)cc(C2=NNC(=Nc3ccccc3F)SC2)c1C	none
COC(=O)c1ccc(-n2c(C)cc(C(=O)CSc3ccc(NC(C)=O)cc3)c2C)cc1	PLK1 PBD inh 13µM
CCC1CCCCN1S(=O)(=O)c1ccc(C(=O)Nc2sc3c(c2C(=O)NC)CCC3)cc1 (centres undefined)	none (no result: PLK1 PBD inh, TSHR antagonist, PTAP TSG101 blk, uPA generation)
COc1ccc(CNC(=O)c2sc3nc4c(c(C(F)(F)F)c3c2N)CCC4)cc1OC	PLK1 PBD inh inconclusive, VDR inh 39.8µM
COc1cccc(CNC(=O)c2ccc3nc(-c4ccccc4)c(-c4ccccc4)nc3c2)c1OC	none (no result: PLK1 PBD inh, TSHR antagonist, PTAP TSG101 blk, uPA generation)
CCOC(=O)CCC(=O)NNC(=O)c1ccc(NC(=O)c2ccccc2)cc1	PLK1 PBD inh 30µM
Cc1cccc(-c2[nH]c(C(C)(C)C)nc2-c2ccc3nccnc3c2)n1	none (no result: PLK1 PBD inh, PTAP TSG101 blk, uPA generation)
CCn1nc(CC(C)C)cc1C(=O)N1CCCC(Nc2ccc(OC)cc2)C1 (centres undefined)	PLK1 PBD inh 26.7µM
CCOC(=O)/C(C#N)=C1/C=CN(Cc2ccccc2)C=N1	none (no result: uPA generation)
COc1ccc(NC(=O)CCS(=O)(=O)c2ccc3c(c2)NC(=O)C(C)S3)cc1OC (centres undefined)	PLK1 PBD inh 6.7µM, VDR inh inconclusive
COCCn1c(=O)c(-c2cccc(C#N)c2)nc2cnc(Oc3ccc(OC)cc3)nc21	none (no result: PLK1 PBD inh, TSHR antagonist, PTAP TSG101 blk, uPA generation)
Cc1cccc(C)c1NC(=O)CN1C(=O)c2ccccc2Sc2ncccc21	none (no result: PLK1 PBD inh, TSHR antagonist, PTAP TSG101 blk, uPA generation)
Cc1cc(O)c(C(C)C)cc1N=Nc1ccccc1C(=O)O	none
[O-][n+]1c2ccccc2cc2ccccc21	PLK1 PBD inh 23.8µM
O=C(NCc1ccccc1Cl)c1cc2cccc3c2n1CCS3	none (no result: PLK1 PBD inh, TSHR antagonist, PTAP TSG101 blk, uPA generation)
O=C(O)c1cc2ccccc2c(Cc2cc3ccccc3c(C(=O)O)c2O)c1O (tested in a mixture with another compound)	VDR inh 14.1µM (no result: PLK1 PBD inh, TSHR antagonist, PTAP TSG101 blk, uPA generation)
Cc1cc(O)c(C(C)C)cc1N=Cc1ccccc1[N+](=O)[O-]	VDR inh 32µM (no result: TSHR antagonist)
COc1ccccc1N1CCN(C(=O)c2c3c(nc4ccccc24)C(=O)N(C2CCCCC2)C3)CC1	none (no result: PLK1 PBD inh, TSHR antagonist, PTAP TSG101 blk, uPA generation)
Cc1cccc(S(=O)(=O)C(C#N)c2nc3ccccc3nc2N2CC(C)OC(C)C2)c1 (centres undefined)	none (no result: TSHR antagonist)
Cc1ccc(NC(=O)Cn2c(=O)n(Cc3ccc4c(c3)OCO4)c(=O)c3oc4ccccc4c32)cc1C	none (no result: PLK1 PBD inh, TSHR antagonist, PTAP TSG101 blk, uPA generation)
COc1cccc(NC2=C(C#N)C(=O)NC(c3cccc(OC)c3O)S2)c1 (centres undefined)	VDR inh inconclusive
O=C(/C=C/c1ccccc1Cl)Nc1ccc(Cl)cn1	none
O=C1c2ccccc2C(=O)C1Cc1cccc2ccccc12	PLK1 PBD inh 6.7µM, VDR inh inconclusive (no result: uPA generation)
Cc1ccc(C(=O)Nc2ccc(Br)cc2)cc1S(=O)(=O)NCc1ccccc1	none (no result: PLK1 PBD inh, TSHR antagonist, PTAP TSG101 blk, uPA generation)
COc1cc(C=C(C#N)C(=O)c2ccccc2)cc(OC)c1OC	PLK1 PBD inh 3.8µM (no result: TSHR antagonist, VDR inh, PTAP TSG101 blk, uPA generation)
Cc1cc[n+]2c3c(cccc13)CCC2	PLK1 PBD inh 13µM, VDR inh 50µM (no result: uPA generation)
O=[N+]([O-])c1ccc(Nc2nc(N/N=C/c3cccc(F)c3)nc(N3CCCC3)n2)cc1	none
CCOC(=O)c1sc(NC(=O)C2c3ccccc3Oc3ccccc32)c(C(=O)OCC)c1C	none (no result: PLK1 PBD inh, TSHR antagonist, PTAP TSG101 blk, uPA generation)
CCc1ccc(NC(=O)CN2C(=O)C3CCCN3c3ccc(S(=O)(=O)N(CC)CC)cc32)cc1 (centres undefined)	none (no result: PLK1 PBD inh, TSHR antagonist, PTAP TSG101 blk, uPA generation)
